# This is a sample that favours compounds with a hit; in the whole collection about 7.3% have one here.
# SMN2 splice up – qHTS Assay for Enhancers of SMN2 Splice Variant Expression | HEK293 SMN2-luciferase splicing reporter, luminescence, 30-36 h | Potency, µM (titrated, usually from 46.1 µM), hits mostly activators | 210,000 compounds, 2.8% hits; also: nearly all actives have a fitted effect of over 55% in size
#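 qHTS luciferase splicing reporter: luminescence rises when SMN2 exon 7 is included in transfected HEK293 cells. Compound exposure lasted 30-36 h at 37C, with 4.5 mM final sodium butyrate as control, followed by a ONE-Glo read.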
# NPC1 prom act – qHTS Assay for NPC1 Promoter Activators | Huh7 NPC1 promoter luciferase reporter, 24 h | Potency, µM (top dose mostly 9.22 µM), usual class: activators | 320,000 compounds, 2.4% hits | AID 485313, 2010; also: nearly all actives have a fitted effect of over 60% in size
#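 In 1536-well qHTS, Huh7 cells harboring an NPC1 promoter–luciferase construct received compound for 24 h; activation was quantified by luminescence following luciferase reagent addition.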
# ELG1 genotoxic – qHTS screen for small molecules that induce genotoxicity in human embryonic kidney (HEK293T) cells expressing luciferase-tagged ELG1; HEK293T ELG1-luciferase reporter, luminescence, 16 h; Potency, µM (series often up to 46 µM), usual class: activators; 330,000 compounds, 1.3% hits; also: nearly all actives have a fitted effect of over 60% in size
#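 HEK293T cells expressing luciferase-tagged ELG1 were exposed to compound or DMSO vehicle for 16 hr at 37 °C and 5% CO2. Luciferase activity was then measured with ONE-Glo after 30 min at room temperature.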
# KinaseGlo FLuc – Counterscreen for Luciferase (Kinase-Glo TM) Inhibition. Kinase-Glo luciferase, ATP luminescence, 8 min. AID 1379, 2008. Luciferin 4-monooxygenase (Photuris pensylvanica), Q27757. 200,000 compounds, 0.28% hits. Potency, µM (doses to about 38.3 µM), most hits filed as inhibitors; also: nearly all actives have a fitted effect of over 60% in size
#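 Inhibition of Kinase-Glo luciferase light generation was assessed at 10 uM ATP in pH 7.2 imidazole buffer, with luminescence measured after eight minutes at ambient temperature.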
# Rab9 promoter act – qHTS Assay for Rab9 Promoter Activators; Potency, µM (doses to about 9.22 µM), usual class: activators; 320,000 compounds, 2.8% hits; Huh7 Rab9 promoter-luciferase reporter, luminescence, 24 h; also: nearly all actives have a fitted effect of over 60% in size
#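 Steps: seed 1500 Huh7 Rab9-luc cells per well, rest 2 h at 37 °C; add compound in DMSO; incubate 24 h; add luciferase reagent, 10 min ambient; read luminescence.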
# FLuc modulator – qHTS profiling assay for firefly luciferase inhibitor/activator using purifed enzyme and Km concentrations of substrates (counterscreen for miR-21 project). AID 588342, 2011. 360,000 compounds, 6.9% hits. Potency, µM (doses to about 57.5 µM), actives largely listed as inhibitors. purified FLuc, Km substrates, luminescence inhibition; also: nearly all actives have a fitted effect of over 55% in size
# Target sequence (P08659 whole entry, looked up): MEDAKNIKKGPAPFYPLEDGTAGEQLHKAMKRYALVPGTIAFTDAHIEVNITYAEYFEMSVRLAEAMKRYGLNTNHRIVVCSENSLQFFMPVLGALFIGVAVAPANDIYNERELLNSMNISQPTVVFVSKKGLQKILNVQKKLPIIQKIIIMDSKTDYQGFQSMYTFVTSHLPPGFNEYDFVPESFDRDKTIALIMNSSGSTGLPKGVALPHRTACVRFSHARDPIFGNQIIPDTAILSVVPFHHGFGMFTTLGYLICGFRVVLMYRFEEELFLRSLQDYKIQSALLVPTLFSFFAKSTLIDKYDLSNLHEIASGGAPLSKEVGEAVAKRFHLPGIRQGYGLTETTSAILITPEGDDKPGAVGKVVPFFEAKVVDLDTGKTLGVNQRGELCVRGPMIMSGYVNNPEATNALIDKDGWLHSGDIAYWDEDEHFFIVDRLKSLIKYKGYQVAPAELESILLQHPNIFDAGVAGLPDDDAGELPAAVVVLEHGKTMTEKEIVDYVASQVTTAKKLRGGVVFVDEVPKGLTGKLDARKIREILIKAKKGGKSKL
#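 Biochemical qHTS of compounds, final roughly 60 µM downward over six points, against 10 nM purified firefly luciferase using Km concentrations of substrates (10 uM D-luciferin, 10 uM ATP) in Tris acetate pH 7.5 buffer; luminescence output.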
# A number is an active result; - = inactive; ? = inconclusive; . = no result shown; [ ] = remark or other dose. Calls follow the shape of the dose curve; as a rule, active = well fitted curve in the direction sought with a large enough effect; inconclusive = small, poorly fitted or top-dose-only effect, or another doubt; inactive = no such curve, though single readings can be large; an effect the other way counts as inactive or inconclusive.
SMILES,SMN2 splice up,NPC1 prom act,ELG1 genotoxic,KinaseGlo FLuc,Rab9 promoter act,FLuc modulator
O=C1c2oc3ccccc3c(=O)c2C(c2cccc(O)c2)N1Cc1ccc(F)cc1 (stereo unspecified),-,.,.,.,.,-
COc1ccc(Nc2ccc([N+](=O)[O-])cn2)cc1,.,?,-,.,?,?
Cc1ccsc1/C=N/NC(=O)CO,-,-,-,-,-,-
Cc1ccccc1OCCCn1c(CO)nc2ccccc21,-,-,-,-,-,15µM
O=C(COc1cccnc1[N+](=O)[O-])N1CCc2ccccc21,-,-,-,-,-,-
COC1=C/C(=C/c2c(N)n3nc(-c4ccc(C)cc4)sc3nc2=O)C=CC1=O,?,-,?,-,-,15.1µM
COc1ccc(CCNC(=O)c2cccs2)cc1OC,-,-,-,-,-,-
CCSc1ncc(/C=N/Nc2ccc(F)cc2)n1C,11µM,?,-,-,?,11µM
CCOC(=O)c1cc2cc3ccccc3cc2[nH]1,3.2µM,2.2µM,?,-,2.5µM,?
O=C(NNC(=O)c1ccccc1Cl)c1csc(N2CCOCC2)n1,.,-,-,.,-,?
O=C(NCCc1cccs1)C1CCC(=O)N(CCc2cccc(F)c2)C1 (stereo unspecified),.,-,-,.,-,-
COc1ccc(C(=O)NCCn2ccc3ccccc32)cc1,12.6µM,?,?,-,1.41µM,10.7µM
Cn1nnc2cc(C(=O)Nc3ccc4ccccc4c3)ccc21,3.16µM,0.891µM,2.31µM,-,0.398µM,1.9µM
O=C(NCc1ccccc1)Nc1cccn(Cc2ccccc2Cl)c1=O,-,-,-,-,-,8.5µM
CCc1nn2c(=O)cc(COC(=O)c3ccc(NC(=O)COc4ccc(C)cc4)cc3)nc2s1,.,.,.,.,.,-
COc1ccccc1NC(=O)CSC1=Nc2ccccc2C2=NC(CCC(=O)NCCc3ccccc3)C(=O)N12 (stereo unspecified),.,.,.,.,.,-
COc1ccc(CC(=O)Nc2cc(C)on2)cc1,-,-,-,-,-,-
CN(C)c1ccc(C2=NOC(CN3C(=O)c4ccccc4S3(=O)=O)C2)cc1 (stereo unspecified),13µM,3.2µM,?,-,0.63µM,3µM
COc1ccc(-c2cc(C(=O)O)c3sc(N4CCCCC4)nc3n2)cc1OC,-[1.84 µM],-,-,-,-,4.8µM
O=C(NN1CCOCC1)c1cn(-c2ccccc2)nc1-c1cccs1,.,-,-,.,-,21.3µM
O=C(Nc1ccc2c(c1)OCO2)c1ccc(Br)s1,12.6µM,1.78µM,1.84µM,-,1.58µM,3.38µM
CCCN(CCC)S(=O)(=O)c1ccc(C(=O)N2CCC(=O)c3ccccc32)cc1,-,-,-,-,-,-
COc1cccc(C(=O)Nc2nc3ccccc3[nH]2)c1,?,0.562µM,0.366µM,12.6µM,0.708µM,0.757µM
Cc1ccc(/C=N/Nc2ccc(Cl)nn2)cc1,.,1.8µM,?,.,3.2µM,?
Cc1cccc(-c2nc(-c3ccncc3)no2)c1,.,1.58µM,9.2µM,.,1.41µM,3.01µM
SMILES,SMN2 splice up,NPC1 prom act,ELG1 genotoxic,KinaseGlo FLuc,Rab9 promoter act,FLuc modulator
c1ccc(-c2cc3ccccc3[nH]2)cc1,.,?,?,.,?,19µM
COc1ccccc1NS(=O)(=O)c1cc(NC(=O)Cn2cnc3c2c(=O)n(C)c(=O)n3C)ccc1C,-,-,-,-,-,-
CC(=O)c1cccc(Nc2nc(-c3sc(C)nc3C)cs2)c1,.,-,-,.,-,?
CCOC(=O)c1cnc(SC2CC(=O)N(c3ccc(C)cc3)C2=O)nc1N (stereo unspecified),-,.,.,-,.,-
COc1ccc(NC(=O)C(c2ccc(C)cc2)N(C)C(=O)CNC(C)=O)cc1 (stereo unspecified),-,-,-,-,-,-
O=C(NCc1csc(-c2cccs2)n1)c1ccccc1,.,?,-,.,-,?
COc1ccc(NC(=O)CSCC(=O)N(C)Cc2c(F)cccc2Cl)cc1,.,-,-,.,-,?
COc1cc(/C=C/C(=O)c2ccc3c(c2)OCO3)cc(Cl)c1O,.,-,-,.,-,8.5µM
COc1ccc(NC(=O)CCC2COc3ccccc3O2)c(OC)c1 (stereo unspecified),-,-,-,-,-,-
Cc1nn(CC2CC2)c(=O)n1-c1ccc(C(C)C)cc1,-,-,-,-,-,-
CCC(C)c1ccc(NC(=O)c2[nH]c(C)c(C(C)=O)c2C)cc1 (stereo unspecified),.,-,-,.,-,19µM
Cc1ccccc1NC(=O)CC1SC(=Nc2ccc(O)cc2)NC1=O (stereo unspecified),.,-,-,.,-,-
CCn1nccc1C(=O)Nc1ccc(C(=O)OC(C)C)cc1,.,?,-,.,?,19µM
Cc1ccc(C(=O)Nc2cccc(C(=O)N/N=C/c3ccccc3F)c2)cc1,.,2µM,?,.,1.6µM,5.4µM
CCOC(=O)C(NC(=O)NCc1ccc(OC)cc1)(OCC)C(F)(F)F (stereo unspecified),-,-,-,-,-,-
S=C(Nc1ccc2c(c1)OCCO2)Nc1ccccc1Cl,.,-,?,.,-,15µM
NC(=O)C1CCN(S(=O)(=O)Cc2ccccc2Cl)CC1,-,-,-,-,-,-
Cc1ccc(C(=O)NCCCNC(=O)Cc2ccccc2)cn1,.,-,-,.,-,-
CCOC(=O)c1ccc(CSC(=N)N)o1,.,-,?,.,-,-
CN(C)c1ccc(NC(=O)c2cn(-c3ccccc3)nc2-c2cccs2)cc1,-,-,-,-,-,6.75µM
CCC(C)Nc1nc(-c2ccc3c(c2)NC(=O)CO3)cs1 (stereo unspecified),-,-,-,-,?,17µM
O=C(COc1ccccc1Cl)NC(=S)Nc1cccc(NC(=O)c2ccccc2Cl)c1,?,-,-,-,-,?
COc1ccccc1CN1CC(C(=O)N2CCN(c3ccc(F)cc3)CC2)CC1=O (stereo unspecified),-,-,-,-,-,-
C=CCn1c(/N=C/c2ccc(OC)cc2)nc2ccccc21,.,-,-,.,-,0.43µM
CN(C)c1ccc(C(=O)N=c2sccn2C)cc1[N+](=O)[O-],.,2.2µM,9.2µM,.,3.2µM,9.5µM
Cc1cnc(NC(=O)CCN2C(=O)C3CCCCC3C2=O)s1 (stereo unspecified),-,-,-,-,-,-
CCn1nc(C)c(Br)c1-c1nc(-c2cccc(C)c2)no1,.,2.51µM,-,.,-,?

# Assay outcomes as filed in PubChem.
